Most compounds without a hit are left out; they make up all but 3.3% or so of the library.
PfG6PD inh: PfG6PD (Plasmodium falciparum) enzyme inhibition. PfGluPho enzyme, NADPH resazurin-diaphorase fluorescence. inhibition, % at 20 µM. hit rate 0.78% among 350,000. AID 504690;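 active = inhibition reaching at least a set limit at 20 µM in the primary screen, cut at about 59% in these data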
PRMT1 FP inh: blocks human protein arginine methyltransferase 1; AID 652257; hit rate 1.3% among 370,000; Q99873; recombinant PRMT1, activity-based probe fluorescence polarization; inhibition, % at 2.79 µM;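 active = inhibition above about 21% made by adding two undisclosed values, limit read from the data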
Target sequence (Q99873 whole entry, looked up): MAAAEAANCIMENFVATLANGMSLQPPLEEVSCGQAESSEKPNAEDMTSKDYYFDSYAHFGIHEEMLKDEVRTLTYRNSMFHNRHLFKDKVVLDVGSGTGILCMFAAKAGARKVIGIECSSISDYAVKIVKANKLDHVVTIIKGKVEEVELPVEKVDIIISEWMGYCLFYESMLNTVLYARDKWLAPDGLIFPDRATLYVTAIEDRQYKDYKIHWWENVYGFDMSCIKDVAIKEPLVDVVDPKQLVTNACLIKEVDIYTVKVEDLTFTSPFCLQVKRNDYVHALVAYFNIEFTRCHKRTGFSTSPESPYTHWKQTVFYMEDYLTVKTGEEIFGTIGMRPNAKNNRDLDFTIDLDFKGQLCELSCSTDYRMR
MBD2 inh: MBD2-methylated oligo binding inhibition. TR-FRET, MBD2 binding to methylated oligonucleotide. inhibition, % at 4.4 µM. hit rate 0.31% among 370,000. AID 686964; in the data active = inhibition above about 13%
PfM18AAP inh: PfM18AAP enzyme inhibition; recombinant PfM18AAP, H-Glu-NHMec fluorogenic cleavage; inhibition, % at 7.35 µM; hit rate 1.2% among 290,000; AID 1822;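 active = inhibition above the campaign mean inhibition over all tested compounds plus 3 SD, cut at about 28% in these data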
UHRF1 binding: blocks human UHRF1 binding to methylated DNA; Q96T88; UHRF1 binding to methylated oligo, TR-FRET; inhibition, % at 4.4 µM; hit rate 0.75% among 370,000; AID 687016; in the data active = inhibition above about 21%;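 also: UHRF1 SRA domain binding a hemimethylated CpG hairpin DNA probe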
PRMT1 inh conf: confirmation of human PRMT1 inhibitors | recombinant His-PRMT1, activity-based probe fluorescence polarization | AID 687036 | hit rate 42% among 3,300 | shares compounds with PRMT1 FP inh | inhibition, % at 2.79 µM;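 active = mean inhibition across replicates above the hit cutoff derived for the earlier primary screen, cut at about 22% in these data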
Each line names hits and unclear results; the compound was inactive in the other large screens (follow-up assays come after a bar, where shown).

CCC(=O)Nc1nc(C)c(-c2csc(Nc3cccc(O)c3)n2)s1	PRMT1 FP inh 49 | PRMT1 inh conf inactive
O=C(COC(=O)c1ccco1)NC12CC3CC(CC(C3)C1)C2	none (no result: PfM18AAP inh)
Cc1cc[n+](-c2[nH]c(=O)sc2/C=N/NC([S-])=Nc2ccccc2)cc1	PRMT1 FP inh 67, PfM18AAP inh 31 | PRMT1 inh conf 29
CSc1ccc(NC(N)=S)cc1	none
CCn1c2ccccc2c2cc(/C=N/n3cnnc3)ccc21	none
COc1cc(N2CCC(O)CC2)ccc1Nc1cc(Nc2ccccc2S(=O)(=O)C(C)C)c2cc[nH]c2n1	none (no result: PfG6PD inh, PfM18AAP inh)
S=c1[nH]c(-c2ccccc2)cs1	PRMT1 FP inh 30 | PRMT1 inh conf inactive
Cc1nc(N2CCN(C(=O)c3ccco3)CC2)c(C#N)c2c1CCCC2	none
CC(=O)c1cc(-c2cccc(C(C)C)c2)c(=O)n2c1CCC2	none (no result: PfG6PD inh, PfM18AAP inh)
Cc1c(/C=N/NC(N)=O)c2ccccn2c1C(=O)c1ccc(F)cc1	none
O=c1[nH]c(-[n+]2ccccc2)c(/C=N/NC([S-])=Nc2ccccc2)s1	PRMT1 FP inh 50 | PRMT1 inh conf inactive
COCCCN1CN(Cc2ccccc2)CNC1=S	none
Cc1ccc(-c2n[nH]c(=S)n2/N=C/c2cccs2)cc1	PRMT1 FP inh 32 | PRMT1 inh conf inactive
C[C@H](CO)N1C[C@H](C)[C@H](CN(C)C(=O)C2CCCCC2)OCc2cnnn2CCCC1=O	none (no result: PfG6PD inh, PfM18AAP inh)
CCN(CC)c1ccc(/C=N/n2c(-c3ccccc3Br)n[nH]c2=S)cc1	PRMT1 FP inh 25 | PRMT1 inh conf inactive
CCCN=Cc1sc2ccc(OCC)cc2c1O	PRMT1 FP inh 88 | PRMT1 inh conf 29
N#CC(C(=O)O)=C1CCCC1	none
O=C(CCN1CCc2ccccc2CC1)c1ccc2c(c1)OCCO2	PRMT1 FP inh 40 | PRMT1 inh conf 29
Cc1cc(N2CCN(C(=O)OC(C)(C)C)C[C@@H]2C)ccc1N1CCN(Cc2ccccc2)[C@H](C)C1	none (no result: PfG6PD inh, PfM18AAP inh)
CCOc1cccc(C2C(C(=O)c3ccc(C)o3)=C(O)C(=O)N2c2nccs2)c1 (stereo not drawn)	PRMT1 FP inh 65 | PRMT1 inh conf 38
Cn1nnnc1SCC1=C(C(=O)O)N2C(=O)C(NC(=O)C3CC3c3ccccc3)C2SC1 (stereo not drawn)	PRMT1 FP inh 28 | PRMT1 inh conf inactive
COC(=O)c1ccc(-c2ccc3c(c2)[C@]2(CCC[C@@H](OCc4ccccc4)[C@@H]2NC(=O)CCc2ccccc2)C(=O)N3Cc2ccccc2)cc1	none (no result: PfG6PD inh, PfM18AAP inh)
O=C(O)c1cc2c(cn1)[nH]c1ccccc12	none
Oc1ccc(/C=N/N=C/c2ccc(O)cc2)cc1	none
Cc1cc(C)n(CC(=O)NC2C(=O)N3C(C(=O)O)=C(CSc4nnc(C)s4)CSC23)n1 (stereo not drawn)	PRMT1 FP inh 35 | PRMT1 inh conf inactive
Nc1nc(=O)c2ccccc2s1	PRMT1 FP inh 36 (no result: PfM18AAP inh) | PRMT1 inh conf 25
O=C(NCC1CCN(C(=O)C(=O)c2cccs2)CC1)c1ccncc1	none (no result: PfG6PD inh, PfM18AAP inh)
Nc1nc(SCC(=O)c2cc3ccccc3o2)n[nH]1	PRMT1 FP inh 71 | PRMT1 inh conf inactive
O=S(=O)(CCSc1ccccn1)c1nc2ccccc2s1	PRMT1 FP inh 26 | PRMT1 inh conf inactive
CC[n+]1c(C)sc2c(C)cc(C)cc21	PRMT1 FP inh 46 | PRMT1 inh conf inactive
O=C(/C=C/c1ccco1)NCC1COc2ccccc2O1 (stereo not drawn)	PRMT1 FP inh 33 | PRMT1 inh conf inactive
COc1ccc(C/C(C)=N/NS(=O)(=O)c2ccc(Br)cc2)cc1	none
CCc1cc(-c2n[nH]c(C)c2-c2nc3ccccc3s2)c(O)cc1OCC(=O)NN	none
COC(=O)C1CN(Cc2cn(Cc3ccccc3)nn2)CCS(=O)(=O)N1Cc1ccc(C)cc1 (stereo not drawn)	none (no result: PfG6PD inh, PfM18AAP inh)
CNC(=O)c1c(NC(=O)c2ccc(S(=O)(=O)N3CC(C)OC(C)C3)cc2)sc2c1CCN(C(C)C)C2 (stereo not drawn)	none
CCCCNC(=O)O[C@H]1CC[C@@]23CCCN2C(=O)CCC[C@H]3[C@H]1CCC	none (no result: PfG6PD inh, PfM18AAP inh)
CCc1ccc[n+](-c2[nH]c(=O)sc2/C=N/NC([S-])=Nc2ccccc2)c1	PRMT1 FP inh 87 | PRMT1 inh conf 40
Cc1nc(N)sc1-c1csc(Nc2cccc(O)c2)n1	PRMT1 FP inh 25, PfM18AAP inh 31 | PRMT1 inh conf inactive
COc1cc(CCN=Cc2cccc(OC)c2O)c([N+](=O)[O-])cc1OC	none (no result: PfG6PD inh, PfM18AAP inh)
Cc1cc(C)c2sc(C)[n+](CCCS(=O)(=O)[O-])c2c1	PRMT1 FP inh 51 | PRMT1 inh conf 32
Cc1nnc(SCC2=C(C(=O)O)N3C(=O)C(NC(=O)Cn4ncc(Cl)c4C)C3SC2)s1 (stereo not drawn)	PRMT1 FP inh 50 | PRMT1 inh conf 37
COc1ccc(C=Nn2c(-c3ccc(F)cc3)n[nH]c2=S)c(OC)c1OC	PRMT1 FP inh 30 (no result: PfG6PD inh, PfM18AAP inh) | PRMT1 inh conf inactive
CSc1nc2c(c(=O)[nH]c(=O)n2C)n1Cc1ccc(Cl)cc1	PfG6PD inh 65, PRMT1 FP inh 66 | PRMT1 inh conf inactive
Cc1cc(C)c[n+](-c2[nH]c(=O)sc2/C=N/NC([S-])=Nc2ccccc2)c1	PRMT1 FP inh 48 | PRMT1 inh conf 31
O=C(N[C@H](C(=O)N1CCC[C@H]1C(=O)NCCc1ccccc1Cl)C1CCCCC1)c1cccs1	none (no result: PfG6PD inh, PfM18AAP inh)
CC(=O)Nc1nc(=O)c2ccccc2s1	PRMT1 FP inh 44, PfM18AAP inh 30 | PRMT1 inh conf 33
N#Cc1c(C(F)(F)F)cc(-c2ccco2)nc1SCc1ccccn1	PRMT1 FP inh 35 | PRMT1 inh conf inactive
COc1cccc(/C=N/n2c(-c3cccs3)n[nH]c2=S)c1	PRMT1 FP inh 28 | PRMT1 inh conf inactive
Cc1ccc(C=C2C(=O)c3ccccc3C2=O)o1	none
Cc1ccc(Cc2c(-c3ccc(Br)cc3)nc3ccc(Cl)cn23)cc1	none (no result: PfG6PD inh, PfM18AAP inh)
O=C(C1=C(O)C(=O)N(c2nccs2)C1c1ccccc1)c1cc2ccccc2o1 (stereo not drawn)	PRMT1 FP inh 92 | PRMT1 inh conf 132
Cc1nnc(SCC2=C(C(=O)O)N3C(=O)C(NC(=O)c4cccc(F)c4F)C3SC2)s1 (stereo not drawn)	PRMT1 FP inh 59 | PRMT1 inh conf 29
O=C(O)/C=C/C(=O)Nc1ccc(Oc2ccccc2)cc1	none
Cc1ccc(CNC(=O)C2CCN(S(=O)(=O)c3cccs3)CC2)o1	PRMT1 FP inh 29 | PRMT1 inh conf inactive
C=C1C2(C(=O)Nc3ccc(SC(F)F)cc3)CCC(C2)C1(C)C (stereo not drawn)	none
Cc1cccc(CNC(=O)NC2CCCCN(Cc3cccc(Cl)c3)C2=O)c1 (stereo not drawn)	none (no result: PfG6PD inh, PfM18AAP inh)
O=C(O)CN1C(=O)S/C(=C\c2ccc3c(c2)OCO3)C1=O	PRMT1 FP inh 33 (no result: PfM18AAP inh) | PRMT1 inh conf inactive
O=C(N1CCC(C(O)(c2ccccc2)c2ccccc2)CC1)n1ncc(C(O)(c2ccccc2)c2ccccc2)n1	none (no result: PfG6PD inh, PfM18AAP inh)
